The values below come from the antibiotic and cytotoxicity screens of Wong et al. (2023).

In all, about 39,000 compounds went through this assay and about 3,300 (8.5%) were called active. This is one part of a sample in which actives are shown more often than they occur.

This test concerns HepG2. Kind of test: cytotoxicity call (relative viability < 0.9). Conditions: 10 µM.
As for `C[C@@H]1CN([C@@H](C)CO)C(=O)c2cc(NC(=O)c3ccncc3)ccc2O[C@@H]1CN(C)Cc1ccc(-c2ccccc2)cc1`, the cytotoxicity call is “inactive”.

`COc1ccc([Si](C)(C)[C@H]2[C@H](CCO)O[C@@]3(C(=O)N(Cc4cccc(N5C(=O)c6cccc7cccc5c67)c4)c4ccccc43)[C@@H]2C)cc1`: the cytotoxicity call was “active”.

Take `COC(=O)C1=C(C)NC(C)=C(C(=O)OCC(C)C)[C@@H]1c1ccccc1[N+](=O)[O-]`: the cytotoxicity call was “inactive”.

Turning to `N#C[C@H](c1ccccn1)N1CCOCC1`, the cytotoxicity call is “inactive”.

For the compound `Cc1ccc(S(=O)(=O)N(C)C[C@@H]2OCCCC[C@@H](C)Oc3ccc(NC(=O)Nc4ccccc4)cc3C(=O)N([C@@H](C)CO)C[C@H]2C)cc1`, the cytotoxicity call was “active”.

With `COCCNC(=O)C[C@H]1CC[C@H]2[C@H](COc3ccc(NC(=O)Nc4cccc(F)c4)cc3C(=O)N2C)O1`, the cytotoxicity call is “inactive”.

Consider `CC(=O)Nc1cc(C(C)C)c(C(C)C)cc1C(C)C`, for which the cytotoxicity call is “inactive”.

Turning to `CN1CCN(C(=O)C[C@H]2CC[C@@H]3[C@@H](COc4ccc(NC(=O)c5ccc(F)c(F)c5)cc4C(=O)N3C)O2)CC1`, the cytotoxicity call is “inactive”.

For `C[C@@H]1CN([C@@H](C)CO)C(=O)c2cccc(NC(=O)Nc3ccc4c(c3)OCO4)c2O[C@@H]1CN(C)C(=O)Nc1ccc(C(F)(F)F)cc1`, the cytotoxicity call is “inactive”.

Regarding `CCS(=O)(=O)N1CC[C@]2(CC1)CN(Cc1ccc3c(c1)OCO3)[C@@H](CO)c1[nH]c3cc(ccc3c12)OC`, the cytotoxicity call is “inactive”.

In the case of `C[C@@H]1CN([C@H](C)CO)C(=O)c2c(c3ccccc3n2C)-c2ccccc2CO[C@@H]1CN(C)Cc1ccc(C(F)(F)F)cc1`, the cytotoxicity call is “inactive”.

`C[C@@H]1CN([C@@H](C)CO)C(=O)c2cc(NC(=O)Cc3cn(C)c4ccccc34)ccc2O[C@@H]1CN(C)S(C)(=O)=O`: the cytotoxicity call is “inactive”.

Turning to `COc1ccc(NC(=O)Nc2ccc3c(c2)C(=O)N([C@@H](C)CO)C[C@H](C)[C@H](CN(C)Cc2ccc(C(F)(F)F)cc2)OCCCC[C@H](C)O3)cc1`, the cytotoxicity call was “active”.

As to `COc1ccc(NC(=O)N(C)C[C@H]2Oc3ccc(NS(=O)(=O)c4cn(C)cn4)cc3CC(=O)N([C@@H](C)CO)C[C@H]2C)cc1`, the cytotoxicity call was “inactive”.

For `C[C@H](CO)N1C[C@H](C)[C@H](CN(C)C(=O)Nc2ccc(C(F)(F)F)cc2)Oc2ccc(NC(=O)Nc3ccc4c(c3)OCO4)cc2CC1=O`, the cytotoxicity call is “inactive”.

For the compound `COc1cc(N2CCC(N)CC2)ccc1Nc1ncc(Cl)c(-c2c[nH]c3ccccc23)n1`, the cytotoxicity call is “active”.

For `CCOC(=O)C1=C(C)NC(C)=C(C(=O)OC)C1c1cccc(Cl)c1Cl` (configuration not stated), the cytotoxicity call is “inactive”.

In the case of `COc1cccc(S(=O)(=O)N2C[C@H](O)COC[C@@H]3O[C@H](CC(=O)N4CCN(c5ccccc5)CC4)CC[C@H]32)c1`, the cytotoxicity call is “inactive”.

For `C=CCC[C@@H](Cc1ccc(F)cc1)C(=O)OC[C@@H](Cc1ccccc1)NC(=O)[C@H](CC=C)CC(=O)N(CCO)Cc1ccccc1`, the cytotoxicity call was “inactive”.

For `Cc1cc(C(=O)Nc2cccc3c2O[C@H](CN(C)Cc2ccc(C(=O)O)cc2)[C@H](C)CN([C@H](C)CO)C3=O)n(C)n1`, the cytotoxicity call is “inactive”.

For the compound `C[C@@H]1CCCCO[C@H](CN(C)Cc2ccc(C(=O)Nc3ccccc3N)cc2)[C@@H](C)CN([C@@H](C)CO)C(=O)c2cc(N(C)C)ccc2O1`, the cytotoxicity call is “inactive”.

As for `Cc1ccc(S(=O)(=O)Nc2ccc3c(c2)C(=O)N([C@H](C)CO)C[C@H](C)[C@H](CN(C)Cc2ccc(C(F)(F)F)cc2)OCCCC[C@H](C)O3)cc1`, the cytotoxicity call was “inactive”.

For the compound `Cc1noc(C)c1NC(=O)Nc1ccc2c(c1)CC(=O)N([C@H](C)CO)C[C@@H](C)[C@@H](CN(C)S(C)(=O)=O)O2`, the cytotoxicity call was “inactive”.

Consider `C[C@H](c1cccnc1)N(C(=O)Nc1ccccc1)C1CCCCC1`, for which the cytotoxicity call was “active”.

`Cc1ccccc1S(=O)(=O)N1C[C@@H](O)COC[C@H]2O[C@@H](CC(=O)N3CCC(Cc4ccccc4)CC3)CC[C@@H]21`: the cytotoxicity call was “inactive”.

As for `C[C@H]1CN([C@@H](C)CO)C(=O)c2cccc(NS(=O)(=O)c3cccs3)c2O[C@@H]1CN(C)C(=O)Nc1cccc2ccccc12`, the cytotoxicity call was “active”.

`C[C@@H]1CN([C@H](C)CO)S(=O)(=O)c2ccc(C#C[C@@H](C)O)cc2O[C@H]1CN(C)C(=O)c1ccncc1`: the cytotoxicity call was “inactive”.

`C[C@@H]1CCCCO[C@@H](CN(C)Cc2ccc(Cl)c(Cl)c2)[C@H](C)CN([C@@H](C)CO)C(=O)c2cc(NC(=O)C3CCCCC3)ccc2O1`: the cytotoxicity call was “inactive”.

For `CNC[C@@H]1OCCCC[C@H](C)Oc2ccc(NC(=O)c3ccncc3)cc2C(=O)N([C@@H](C)CO)C[C@@H]1C`, the cytotoxicity call was “inactive”.

For the compound `C[C@@H]1CCCCO[C@@H](CN(C)CC2CCCCC2)[C@@H](C)CN([C@@H](C)CO)C(=O)c2cc(NC(=O)Nc3cccc4ccccc34)ccc2O1`, the cytotoxicity call is “active”.

On to `C[C@@H]1CN([C@H](C)CO)C(=O)c2cc(NC(=O)Cn3cnnn3)ccc2O[C@H]1CN(C)S(=O)(=O)c1cccs1`, for which the cytotoxicity call was “inactive”.

For the compound `C[C@@H]1CCCCO[C@@H](CN(C)C(=O)Nc2ccccc2)[C@@H](C)CN([C@@H](C)CO)C(=O)c2cc(NC(=O)Nc3ccccc3)ccc2O1`, the cytotoxicity call is “inactive”.

As for `Nc1ncnc2c1ncn2CCN1CCOCC1`, the cytotoxicity call is “inactive”.

With `C[C@H](CO)N1C[C@H](C)[C@H](CN(C)Cc2ccc(C(=O)Nc3ccccc3N)cc2)Oc2ccc(NC(=O)Nc3cccc4ccccc34)cc2C1=O`, the cytotoxicity call is “active”.

As for `CCc1ccc(/C=C2\SC(=O)N(CCCCCCNC(=O)c3ccc(Nc4ccc([N+](=O)[O-])c5nonc45)cc3)C2=O)cc1`, the cytotoxicity call is “inactive”.

`OCC1OC(OC2C(O)C(CO)OC2(CO)OC2OC(CO)C(O)C(O)C2O)C(O)C(O)C1O` (configuration not stated): the cytotoxicity call is “inactive”.

`COc1ccc(NC(=O)Nc2cccc3c2O[C@@H](CN(C)Cc2ccc(C(=O)Nc4ccccc4N)cc2)[C@@H](C)CN([C@@H](C)CO)C3=O)cc1`: the cytotoxicity call is “inactive”.

`O=c1cn[nH]c(NC2CCCC2)n1`: the cytotoxicity call was “inactive”.

Take `C[C@H](CO)N1C[C@H](C)[C@H](CN(C)C(=O)Nc2cccc3ccccc23)Oc2ncc(-c3cccc(F)c3)cc2C1=O`: the cytotoxicity call was “inactive”.

Regarding `O=C1CN(S(=O)(=O)Cc2ccccc2)C[C@H]2[C@H](c3ccc(C#Cc4cccc(F)c4)cc3)[C@@H](CO)N12`, the cytotoxicity call was “active”.

Regarding `C[C@@H]1CCCCO[C@H](CN(C)C(=O)c2ccccc2)[C@@H](C)CN([C@@H](C)CO)C(=O)c2cc(NC(=O)Cc3ccccc3)ccc2O1`, the cytotoxicity call is “inactive”.

Regarding `Cc1c(C)n2c3c(=O)n(C)c(=O)n(C)c3nc2n1CCO`, the cytotoxicity call was “inactive”.

On to `COc1ccccc1C#Cc1ccc2c(c1)O[C@@H](CN(C)Cc1cccnc1)[C@H](C)CN([C@H](C)CO)S2(=O)=O`, for which the cytotoxicity call was “active”.

Turning to `C[C@@H]1CN([C@@H](C)CO)C(=O)c2cc(NC(=O)CCC(F)(F)F)ccc2O[C@H]1CN(C)C(=O)Nc1ccc(C(F)(F)F)cc1`, the cytotoxicity call was “inactive”.

Turning to `C[C@@H](O)[C@@H](Nc1ncnc2ccccc12)C(=O)O`, the cytotoxicity call is “inactive”.

As for `COc1ccccc1CNC(=O)C[C@@H]1C[C@H]2c3cc(NC(=O)C4CCOCC4)ccc3O[C@H]2[C@H](CO)O1`, the cytotoxicity call was “inactive”.

Take `O=C1CC[C@@H](C(=O)N2CSC[C@H]2C(=O)O)N1`: the cytotoxicity call is “inactive”.

On to `C[C@@H]1CN([C@@H](C)CO)C(=O)c2cc(/C=C/c3ccccc3)cnc2O[C@H]1CN(C)C(=O)C1CCOCC1`, for which the cytotoxicity call is “inactive”.

Regarding `C[C@H]1CN([C@@H](C)CO)C(=O)c2cc(Br)cnc2O[C@@H]1CN(C)C(=O)Nc1ccc(F)cc1`, the cytotoxicity call is “inactive”.

On to `COc1ccc(S(=O)(=O)Nc2ccc3c(c2)C(=O)N([C@@H](C)CO)C[C@@H](C)[C@@H](CN(C)CC2CC2)O3)cc1`, for which the cytotoxicity call was “inactive”.

On to `COc1ccccc1S(=O)(=O)N1C[C@@H](O)COC[C@@H]2O[C@@H](CC(=O)O)CC[C@H]21`, for which the cytotoxicity call is “inactive”.

Consider `C[C@H]1CN([C@@H](C)CO)C(=O)c2cc(NC(=O)Nc3ccccc3)ccc2O[C@H]1CN(C)Cc1ccc(Cl)c(Cl)c1`, for which the cytotoxicity call was “active”.

Turning to `CCS(=O)(=O)N[C@@H]1C=C[C@H](CC(=O)NCc2ccccn2)O[C@@H]1CO`, the cytotoxicity call is “inactive”.

In the case of `Cc1noc(C)c1S(=O)(=O)Nc1ccc2c(c1)C(=O)N([C@H](C)CO)C[C@H](C)[C@@H](CN(C)C(=O)NC1CCCCC1)O2`, the cytotoxicity call is “inactive”.

Turning to `C[C@@H]1CN([C@@H](C)CO)C(=O)c2cc(NC(=O)NC3CCCCC3)ccc2O[C@@H](C)CCCCO[C@H]1CN(C)C(=O)Nc1ccc2c(c1)OCO2`, the cytotoxicity call is “active”.

As to `O=C(C[C@H]1C=C[C@H](NC(=O)Cc2ccccn2)[C@@H](CO)O1)NCCCN1CCOCC1`, the cytotoxicity call is “inactive”.

In the case of `CCS(=O)(=O)Nc1ccc2c(c1)C(=O)N(C)[C@@H]1CC[C@@H](CC(=O)NCc3ccc(OC)cc3)O[C@H]1CO2`, the cytotoxicity call is “inactive”.

In the case of `Cc1noc(C)c1S(=O)(=O)Nc1ccc2c(c1)C(=O)N([C@H](C)CO)C[C@H](C)[C@H](CN(C)S(C)(=O)=O)OCCCC[C@@H](C)O2`, the cytotoxicity call is “inactive”.

In the case of `CN(CC(=O)Nc1cccc(S(=O)(=O)N2CCOCC2)c1)CC(=O)Nc1ccc(Cl)c(C(F)(F)F)c1`, the cytotoxicity call is “inactive”.

`C[C@@H]1CCCCO[C@H](CN(C)C(=O)Nc2cccc3ccccc23)[C@H](C)CN([C@H](C)CO)C(=O)c2cc(NS(C)(=O)=O)ccc2O1`: the cytotoxicity call is “active”.

Consider `CC(C)(C)[S@@](=O)N1Cc2cc(C(=O)N3CCCCC3)nc(-c3cccc(-c4ccc(F)cc4)c3)c2[C@H]1CCO`, for which the cytotoxicity call was “inactive”.

In the case of `O=C(CO)c1ccccc1`, the cytotoxicity call was “inactive”.
